Several values for one entry are separate records, joined by “and”; a condition that tells them apart may be missing. Identical values can stand only once. Records with an inconclusive call do not appear. Activity calls are given as the source filed them. Unless noted, calls follow the shape of the full dose curve.
How the values were obtained:
[1] = qHTS assay for small molecule agonists of retinoid X receptor alpha signaling (AID 588544); conditions: HEK293T RXRa-UAS-bla, beta-lactamase reporter, 18 h; 530 nm emission;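 as to activation: 0% = DMSO basal wells and 100% = reference agonist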
[2] = target: Retinoic acid receptor RXR-alpha (Homo sapiens) (UniProt P19793); experiment: as above; conditions: HEK293T RXRa-UAS-bla, beta-lactamase reporter, 18 h; series mostly up to 76.7 µM
Chain of Retinoic acid receptor RXR-alpha (Homo sapiens) (P19793 whole entry, looked up): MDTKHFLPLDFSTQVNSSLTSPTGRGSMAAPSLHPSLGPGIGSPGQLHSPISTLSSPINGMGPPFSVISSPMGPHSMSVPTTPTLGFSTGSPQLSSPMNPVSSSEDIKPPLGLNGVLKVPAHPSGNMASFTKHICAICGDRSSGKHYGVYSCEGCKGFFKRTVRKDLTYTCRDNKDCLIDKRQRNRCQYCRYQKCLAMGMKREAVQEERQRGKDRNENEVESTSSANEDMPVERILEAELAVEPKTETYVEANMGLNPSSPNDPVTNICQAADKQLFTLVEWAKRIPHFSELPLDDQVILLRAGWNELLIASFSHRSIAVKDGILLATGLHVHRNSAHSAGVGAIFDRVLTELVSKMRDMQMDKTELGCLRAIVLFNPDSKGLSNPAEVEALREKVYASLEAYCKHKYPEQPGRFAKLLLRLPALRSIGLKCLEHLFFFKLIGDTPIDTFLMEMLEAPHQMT

[3] = target: Thyroid hormone receptor beta (Homo sapiens) (UniProt P10828); experiment: qHTS assay for small molecule agonists of thyroid hormone receptor beta signaling (AID 588545); conditions: TR-UAS-bla GripTite HEK 293, beta-lactamase ratio, agonist mode, 18 h, percent of T3 response, DMSO as zero; series mostly up to 76.7 µM;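 also: 0% = DMSO only and 100% = 10 nM T3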
Chain of Thyroid hormone receptor beta (Homo sapiens) (P10828 whole entry, looked up): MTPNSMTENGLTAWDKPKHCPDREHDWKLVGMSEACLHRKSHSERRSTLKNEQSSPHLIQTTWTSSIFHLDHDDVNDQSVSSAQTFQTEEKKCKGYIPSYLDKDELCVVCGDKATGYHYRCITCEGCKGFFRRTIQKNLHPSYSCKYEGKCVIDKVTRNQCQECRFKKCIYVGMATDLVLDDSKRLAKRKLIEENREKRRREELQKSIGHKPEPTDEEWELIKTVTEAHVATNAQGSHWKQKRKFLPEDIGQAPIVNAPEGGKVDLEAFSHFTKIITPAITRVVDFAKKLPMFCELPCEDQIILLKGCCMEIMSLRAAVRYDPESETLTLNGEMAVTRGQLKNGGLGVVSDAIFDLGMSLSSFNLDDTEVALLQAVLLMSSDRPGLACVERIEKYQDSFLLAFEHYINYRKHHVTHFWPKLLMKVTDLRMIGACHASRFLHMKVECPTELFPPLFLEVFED
Procedure, shortened: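 Efficacy and EC50 values derive from Hill fits of qHTS titration data, normalized to 10 nM T3 and DMSO-only wells. HEK 293 reporter cells were stimulated for 18 hrs at 37 C, with beta-lactamase activity measured by CCF4 fluorescence.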

[4] = qHTS assay for small molecule antagonists of retinoid X receptor alpha signaling (AID 588546; active = well fitted inhibition curve with a large enough effect in the signal ratio, with a control signal flat, not every such curve was filed as active; the % refers to the signal ratio;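 also: cells stimulated with 9-cis-retinoic acid as agonist; % is scaled to controls: 0 for no effect and ±100 for the full control effect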); conditions: HEK293T RXRa-UAS-bla, beta-lactamase ratio, antagonist mode; measured here: W530 green channel, cytotoxicity proxy
Procedure, shortened: (§1)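 Beta-lactamase reporter inhibition, read as CCF4 fluorescence ratio (ex 405, em 460/530 nm) after 2 h at RT. HEK293T UAS-bla cells, 2500/well, were stimulated with 9-cis-RA at 500 or 100 nM final alongside test compound for 18 h at 37 C.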

[5] = target: Retinoic acid receptor RXR-alpha (Homo sapiens) (UniProt P19793); experiment: as above; conditions: HEK293T RXRa-UAS-bla, beta-lactamase ratio, antagonist mode
Procedure, shortened: as §1

[6] = target: Thyroid hormone receptor beta (Homo sapiens) (UniProt P10828); experiment: qHTS assay for small molecule antagonists of thyroid hormone receptor beta signaling (AID 588547; active = well fitted inhibition curve with a large enough effect in the signal ratio, with a control signal flat, not every such curve was filed as active; the % refers to the signal ratio;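 also: cells stimulated with 0.4 nM T3 agonist during compound exposure; % is scaled to controls: 0 for no effect and ±100 for the full control effect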); conditions: TR-UAS-bla HEK293, beta-lactamase ratio, antagonist mode, 18 h
Procedure, shortened: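 TR-UAS-bla GripTite HEK293 cells in 2% charcoal/dextran FBS medium were preincubated 4 h at 37 C, given compound (0.59 nM to 92 uM) plus 0.4 nM T3 (final) for 18 h, then CCF4 for 2 h at RT; Hill fit gave IC50.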

[7] = target: Voltage-gated inwardly rectifying potassium channel KCNH2 (Homo sapiens) (UniProt Q12809); experiment: qHTS Assay for Small Molecule Inhibitors of the Human hERG Channel Activity (AID 588834; active = well fitted inhibition curve with a large enough effect;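 also: top concentration of the series differs between compounds; % is scaled to controls: 0 for no effect and ±100 for the full control effect; lower thallium flux fluorescence means stronger hERG block; nearly all actives have a fitted effect of over 50% in size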); conditions: U2OS BacMam hERG, FluxOR thallium flux fluorescence; series mostly up to 92.2 µM
Chain of Voltage-gated inwardly rectifying potassium channel KCNH2 (Homo sapiens) (Q12809 whole entry, looked up): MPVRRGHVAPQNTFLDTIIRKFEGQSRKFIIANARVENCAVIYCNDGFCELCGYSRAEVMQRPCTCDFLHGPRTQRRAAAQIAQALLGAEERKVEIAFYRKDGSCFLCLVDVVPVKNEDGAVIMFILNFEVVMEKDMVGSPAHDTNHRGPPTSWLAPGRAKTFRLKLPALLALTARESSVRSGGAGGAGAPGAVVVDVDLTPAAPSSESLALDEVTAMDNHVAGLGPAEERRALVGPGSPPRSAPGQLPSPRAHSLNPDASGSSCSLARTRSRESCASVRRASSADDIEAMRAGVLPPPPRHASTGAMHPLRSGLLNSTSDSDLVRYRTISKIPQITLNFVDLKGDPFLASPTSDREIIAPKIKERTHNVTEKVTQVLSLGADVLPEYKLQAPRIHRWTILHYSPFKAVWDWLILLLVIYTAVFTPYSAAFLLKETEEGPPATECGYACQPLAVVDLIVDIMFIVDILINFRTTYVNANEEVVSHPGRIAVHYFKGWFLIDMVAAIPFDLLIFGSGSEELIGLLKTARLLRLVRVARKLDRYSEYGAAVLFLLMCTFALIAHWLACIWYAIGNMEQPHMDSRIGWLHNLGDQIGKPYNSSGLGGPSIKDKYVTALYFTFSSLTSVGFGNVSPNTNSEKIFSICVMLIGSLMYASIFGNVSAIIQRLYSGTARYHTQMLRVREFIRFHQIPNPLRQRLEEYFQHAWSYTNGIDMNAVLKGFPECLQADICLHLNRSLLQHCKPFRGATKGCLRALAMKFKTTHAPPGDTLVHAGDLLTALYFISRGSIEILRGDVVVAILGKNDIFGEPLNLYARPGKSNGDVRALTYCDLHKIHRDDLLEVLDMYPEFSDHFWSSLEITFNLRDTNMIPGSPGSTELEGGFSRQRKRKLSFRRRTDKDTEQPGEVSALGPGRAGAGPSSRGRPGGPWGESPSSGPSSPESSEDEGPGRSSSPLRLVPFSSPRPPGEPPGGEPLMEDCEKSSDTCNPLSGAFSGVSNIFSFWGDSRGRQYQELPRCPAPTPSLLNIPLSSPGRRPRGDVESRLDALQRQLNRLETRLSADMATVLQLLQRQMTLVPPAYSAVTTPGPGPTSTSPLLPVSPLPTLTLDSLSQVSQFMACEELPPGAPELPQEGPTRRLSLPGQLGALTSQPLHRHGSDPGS
Procedure, shortened: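 Step 1: BacMam hERG transduction of U2OS, 4 hrs RT. Step 2: overnight 37 °C, plate 2000 cells/well, 4 hr. Step 3: FluxOR load, compound 10 min, stimulate, read fluorescence.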

[8] = qHTS assay for small molecule agonists of the antioxidant response element (ARE) signaling pathway (AID 651741; active = well fitted activation curve with a large enough effect in the signal ratio; the % refers to the signal ratio; also: potency is read from the fitted curve at half-maximal effect; as to activation: % of control where 0% means no effect); conditions: HepG2 ARE-bla reporter, beta-lactamase FRET ratio, 16 h; series mostly up to 96 µM
Procedure, shortened: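 Reporter: beta-lactamase under ARE, stably in HepG2. Exposure: 16 h, 37 C, compounds delivered in DMSO by pin tool after 5 h cell preincubation. Readout: FRET substrate fluorescence after 2 h at RT.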

[9] = qHTS assay for small molecule activators of the p53 signaling pathway (AID 651743; active = well fitted activation curve with a large enough effect in the signal ratio, not every such curve was filed as active; the % refers to the signal ratio; also: % of control where 0% means no effect); conditions: HCT-116 p53RE-bla, beta-lactamase FRET ratio, 16 h; stronger effect = higher value
Procedure, shortened: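 Agonist-mode quantitative HTS in HCT-116 cells carrying a p53-response-element beta-lactamase reporter; 16 h compound treatment at 37 C, then FRET substrate loading for 2 h at room temperature and fluorescence read.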

Clc1ccc(Cl)c(Cl)c1Cl
max response [1]: -17% and 0.458% | outcome [2]: inactive | outcome [3]: inactive | max response [4]: 6.74% and -2.64% | max response [5]: 10.9% (inactive) and -11.3% (inactive) | activity change % (negative = inhibition) [6]: 26.9% (inactive) | Potency [7]: inactive | Potency [8]: inactive | activation [9]: -4.49% (inactive) and 4.59% (inactive)

Cc1nc2ccc(Cl)cc2[nH]1
max response [1]: -24.2% | outcome [2]: inactive | outcome [3]: inactive | max response [4]: -9.52% | max response [5]: -12.1% (inactive) | activity change % (negative = inhibition) [6]: 9.04% (inactive) | Potency [7]: inactive | Potency [8]: inactive | activation [9]: -1.34% (inactive)

Nc1cccc(C(F)(F)F)c1
max response [1]: 3.76% and -4.65% | outcome [2]: inactive | outcome [3]: inactive | max response [4]: -1.51% and -8.69% | max response [5]: 23% (inactive) and -15.4% (inactive) | activity change % (negative = inhibition) [6]: 5.58% (inactive) | Potency [7]: inactive | Potency [8]: inactive

Cc1ccccc1C#N
max response [1]: -8.62% | outcome [2]: inactive | outcome [3]: inactive | max response [4]: -10.7% | max response [5]: 15.6% (inactive) | activity change % (negative = inhibition) [6]: 4.81% (inactive) | Potency [7]: inactive | Potency [8]: inactive | activation [9]: -0.804% (inactive)

C=CC(=O)OCCCC
max response [1]: -9.05% | outcome [2]: inactive | outcome [3]: inactive | max response [4]: 3.81% | max response [5]: -2.2% (inactive) | activity change % (negative = inhibition) [6]: 1.99% (inactive) | Potency [7]: inactive | Potency [8]: inactive | activation [9]: -0.944% (inactive)

O=C(Cl)c1c(Cl)cccc1Cl
max response [1]: -8.14% | outcome [2]: inactive | outcome [3]: inactive | max response [4]: -4.7% | max response [5]: 4.97% (inactive) | activity change % (negative = inhibition) [6]: -15.6% (inactive) | Potency [7]: inactive | Potency [8]: inactive

Cc1cccc(Br)c1
max response [1]: -0.411% | outcome [2]: inactive | outcome [3]: inactive | max response [4]: -8.74% | max response [5]: 17.3% (inactive) | activity change % (negative = inhibition) [6]: 0.545% (inactive) | Potency [7]: inactive | Potency [8]: inactive | activation [9]: -1.99% (inactive)

CC(C)=CCC/C(C)=C/C=O
max response [1]: 15.9% and -0.251% | outcome [2]: inactive | outcome [3]: inactive | max response [4]: 6.99% and -4.75% | max response [5]: 4.52% (inactive) and -4.94% (inactive) | activity change % (negative = inhibition) [6]: -16.2% (inactive) | Potency [7]: inactive | Potency [8]: inactive | activation [9]: -0.8% (inactive) and -0.838% (inactive)

CC(=O)c1nccs1
max response [1]: 4.76% | outcome [2]: inactive | outcome [3]: inactive | max response [4]: -5.53% | max response [5]: -9.7% (inactive) | activity change % (negative = inhibition) [6]: 1.64% (inactive) | Potency [7]: inactive | Potency [8]: inactive | activation [9]: -4.02% (inactive)

Nc1cc(S(=O)(=O)O)ccc1O
max response [1]: 6.72% | outcome [2]: inactive | outcome [3]: inactive | max response [4]: 0.685% | max response [5]: 10% (inactive) | activity change % (negative = inhibition) [6]: 6.95% (inactive) | Potency [7]: inactive | Potency [8]: inactive | activation [9]: -1.55% (inactive)

Cc1cccc(C)c1
max response [1]: -8.44% | outcome [2]: inactive | outcome [3]: inactive | max response [4]: -8.63% | max response [5]: -1.87% (inactive) | activity change % (negative = inhibition) [6]: 21.6% (inactive) | Potency [7]: inactive

C1CCCC1
max response [1]: -15.2% | outcome [2]: inactive | outcome [3]: inactive | max response [4]: -15.6% | max response [5]: -5.52% (inactive) | activity change % (negative = inhibition) [6]: -1.41% (inactive) | Potency [7]: inactive | Potency [8]: inactive | activation [9]: -0.131% (inactive)

Nc1cccc(S(=O)(=O)O)c1
max response [1]: 8.69% | outcome [2]: inactive | outcome [3]: inactive | max response [4]: -5.6% | max response [5]: 16.1% (inactive) | activity change % (negative = inhibition) [6]: -28.7% (inactive) | Potency [7]: inactive | Potency [8]: inactive | activation [9]: -1.01% (inactive)

C1CCC2OC2C1 (stereo not given)
max response [1]: 6.92% | outcome [2]: inactive | outcome [3]: inactive | max response [4]: -13.8% | max response [5]: 6.91% (inactive) | activity change % (negative = inhibition) [6]: 14.7% (inactive) | Potency [7]: inactive | Potency [8]: inactive

Cc1ccc(C)o1
max response [1]: 16.3% | outcome [2]: inactive | outcome [3]: inactive | max response [4]: 5.87% | max response [5]: -4.44% (inactive) | activity change % (negative = inhibition) [6]: -3.98% (inactive) | Potency [7]: inactive | Potency [8]: inactive | activation [9]: -6.1% (inactive)

NC(=O)NC(N)=O
max response [1]: 6.09% | outcome [2]: inactive | outcome [3]: inactive | max response [4]: -1.82% | max response [5]: 66.5% (inactive) | activity change % (negative = inhibition) [6]: 9.23% (inactive) | Potency [7]: inactive | Potency [8]: inactive | activation [9]: -4.91% (inactive)

C=C(C)C(=O)OCCCCCCCCCC
max response [1]: -10.3% | outcome [2]: inactive | outcome [3]: inactive | max response [4]: -7.57% | max response [5]: -3.36% (inactive) | activity change % (negative = inhibition) [6]: 12.3% (inactive)

O=C(O)c1c(Cl)cccc1Cl
max response [1]: -13.5% | outcome [2]: inactive | outcome [3]: inactive | max response [4]: 2.22% | max response [5]: 13.3% (inactive) | activity change % (negative = inhibition) [6]: 3.89% (inactive) | Potency [7]: inactive | Potency [8]: inactive | activation [9]: -0.426% (inactive)

O=C(O)CNC(=O)c1ccc([N+](=O)[O-])cc1
max response [1]: 0.246% | outcome [2]: inactive | outcome [3]: inactive | max response [4]: -9.96% | max response [5]: 23.2% (inactive) | activity change % (negative = inhibition) [6]: 4.89% (inactive) | Potency [7]: inactive | Potency [8]: inactive | activation [9]: -1.97% (inactive)

CCNc1cc(O)ccc1C
max response [1]: -5.56% | outcome [2]: inactive | outcome [3]: inactive | max response [4]: -2.01% | max response [5]: 1.41% (inactive) | activity change % (negative = inhibition) [6]: 14.6% (inactive) | Potency [7]: inactive | Potency [8]: 59.6 µM (active) | activation [9]: -1.04% (inactive)

CC(C)(C)c1ccc(OCC2CO2)cc1 (stereo not given)
max response [1]: -13.4% | outcome [2]: inactive | outcome [3]: inactive | max response [4]: -2.99% | max response [5]: 11.5% (inactive) | activity change % (negative = inhibition) [6]: 5.82% (inactive)

Cc1ccc(C)c(O)c1
max response [1]: 0.17% | outcome [2]: inactive | outcome [3]: inactive | max response [4]: -5.88% | max response [5]: 6.26% (inactive) | activity change % (negative = inhibition) [6]: 1.01% (inactive) | Potency [7]: inactive | Potency [8]: inactive | activation [9]: 0.75% (inactive)

O=P(O)(OCc1ccccc1)OCc1ccccc1
max response [1]: 6.08% | outcome [2]: inactive | outcome [3]: inactive | max response [4]: -0.49% | max response [5]: -5.97% (inactive) | activity change % (negative = inhibition) [6]: 0.248% (inactive) | Potency [7]: inactive | Potency [8]: inactive | activation [9]: -2.58% (inactive)

O=[N+]([O-])c1cc(C(F)(F)F)ccc1Cl
max response [1]: -4.02% | outcome [2]: inactive | outcome [3]: inactive | max response [4]: -1.67% | max response [5]: -6.84% (inactive) | activity change % (negative = inhibition) [6]: -5.36% (inactive) | Potency [7]: inactive | Potency [8]: inactive | activation [9]: -0.0124% (inactive)
